Molecules are shown by their SMILES. Inconclusive results are not listed. A call without a number means that no potency is given here. Calls of active or inactive are those of the source. Calls come from the whole dose curve; as a rule, active = well fitted inhibition curve with a large enough effect; inconclusive = small, poorly fitted or top-dose-only effect; inactive = flat fitted curve, though single readings scatter.

Experimental findings from PubChem BioAssay AID493169 (National Center for Advancing Translational Sciences (NCATS), 2011) are described below.
Potency is the fitted concentration of half-maximal effect.

The test can be described thus: CHOP2 Reporter Counterscreen Assay for Inhibitors of Ubiquitin-specific Protease USP2a.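 Note: activated enterokinase alone at 50 pM in a cell-free format rather than USP2a or CHOP2; nearly all actives have a fitted effect of over 55% in size.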 As to conditions: purified enterokinase, fluorogenic substrate, 485/531 nm; series mostly up to 38.3 µM. In outline: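 Fluorescence (485/531 nm) read 10 min after adding 25nM reporter substrate to 50 pM activated EK preincubated 30 min RT with compound; Tris pH 8.0/CaCl2/CHAPS buffer. Data normalized to buffer-alone inhibition; concentration-response curves fitted.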
In general terms: A counterscreen serves to expose hits that act by an unwanted route or on another target.
Turning to `O=S(=O)(NC1CCSc2ccccc21)c1ccccc1` (stereo not drawn), the Potency result was “inactive”.

Consider `O=C(CCCN1C(=O)/C(=C\c2ccco2)SC1=S)Nc1ccc(O)cc1C(=O)O`, for which the Potency is 12.6 µM (active).

As to `Cc1ccc(NS(=O)(=O)c2cccc(C(=O)OCC(=O)NCc3ccco3)c2)cc1`, the Potency is 10 µM (active).

For the compound `O=C(NN1C(=O)/C(=C/C=C/c2ccco2)SC1=S)c1ccncc1`, the Potency is 2.51 µM (active).

For the compound `CC(=O)Nc1ccc(Nc2cc(C)nc(Nc3ccc(NC(C)=O)cc3)n2)cc1`, the Potency result is “inactive”.

On to `CCSc1nc(N2CCCCC2)c2c(c1C#N)CCCC2`, for which the Potency result is “inactive”.

Consider `CC(C)(C)C1CCC(=NNC(=O)CN(c2ccccc2)S(C)(=O)=O)CC1` (stereo not drawn), for which the Potency entry is “inactive”.

As for `CCN1C(=O)CSc2ccc(C(=O)NC3CCCCC3)cc21`, the Potency result is “inactive”.
